Measured values: PubChem BioAssay AID624405 (Broad Institute, 2012)
About 250 (13%) of roughly 1,900 compounds were called active. Another 4% or so got no clear call; they are omitted.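 The calls were made as follows: active = fitted curve reaches 40% rescue activity at or below the top valid dose, in every test run; inconclusive = test runs disagree, some active and some inactive; inactive = every run misses the threshold or moves the wrong way.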 These entries were drawn from the full list. Potency and affinity values are given separately.

assay: suppressors of statin myotoxicity in myotubes, dose response, cell-based, C2C12 myotubes, ATP luminescence, cherry pick (AID 624405); details: C2C12 myotubes + simvastatin, 48 h, scaled: DMSO wells 0, geranylgeraniol wells 100; series mostly up to 19.5 µM; rescue activity (ATP increase): at the top concentration;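 also: myotubes are challenged with simvastatin at 10 µM to lower ATP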

Structure (SMILES)	rescue activity (ATP increase)
Cc1ccc(C(C(=O)NC2CCCC2)N(Cc2cccs2)C(=O)CNC(=O)c2cccs2)o1 (stereo unspecified)	3.04% (inactive)
O=C(NC1CCCC1)C(c1ccsc1)N(Cc1ccco1)C(=O)Cc1cccs1 (stereo unspecified)	7.96% (inactive)
Cc1ccc(S(=O)(=O)N(C)C[C@@H]2Oc3ncc(C#Cc4cccc(F)c4)cc3C(=O)N([C@H](C)CO)C[C@@H]2C)cc1	25.8% (inactive)
C[C@@H]1CCCCO[C@@H](CN(C)C(=O)Nc2cccc3ccccc23)[C@@H](C)CN([C@H](C)CO)C(=O)c2cc(NS(=O)(=O)c3ccc(Cl)cc3)ccc2O1	9.86% [at 21 µM] (inactive)
CC(C)CC#Cc1cnc2c(c1)C(=O)N([C@@H](C)CO)C[C@@H](C)[C@H](CN(C)C(=O)Cc1ccccc1)O2	-4.83% (inactive)
CC(C)CC#Cc1cnc2c(c1)C(=O)N([C@H](C)CO)C[C@@H](C)[C@H](CN(C)C(=O)Cc1ccccc1)O2	11.1% (inactive)
COc1cccc(-c2cnc3c(c2)C(=O)N([C@H](C)CO)C[C@H](C)[C@H](CN(C)Cc2ccccc2)O3)c1	17.4% (inactive)
COc1ccc(C#Cc2cnc3c(c2)C(=O)N([C@H](C)CO)C[C@H](C)[C@H](CN(C)Cc2cccc(C(F)(F)F)c2)O3)cc1OC	20.9% (inactive)
C[C@H](CO)N1C[C@H](C)[C@H](CN(C)C(=O)Nc2cccc3ccccc23)Oc2ncc(C#Cc3ccc(C(F)(F)F)cc3)cc2C1=O	8.24% [at 21 µM] (inactive)
C[C@H]1CN([C@@H](C)CO)C(=O)c2cc(C#Cc3cccc(F)c3)cnc2O[C@@H]1CN(C)C(=O)C1CCCCC1	24.4% (inactive)
C[C@H](CO)N1C[C@H](C)[C@@H](CN(C)CC2CCCC2)Oc2ncc(C#Cc3ccncc3)cc2C1=O	31.5% [at 18 µM] (inactive)
C[C@H](CO)N1C[C@H](C)[C@H](CN(C)C(=O)Nc2ccc3c(c2)OCO3)Oc2ncc(C#Cc3ccc(F)cc3)cc2C1=O	8.89% (inactive)
Cc1cc2c(cc1C)/C(=C\C(N)=O)NC(C)(C)C2	-8.58% (inactive)
COc1cc(C(N)=O)ccc1OCc1ccccc1	8.22% (inactive)
CCN(CC)C(=O)CSc1nnc([C@H](CCSC)NC(=O)OC(C)(C)C)o1	-9.94% (inactive)
O=C(NCc1ccccc1)Oc1cccc(Cl)c1	26.1% (inactive)
Cc1cc(NC(=O)c2ccc(Cl)c(S(=O)(=O)N3CCOCC3)c2)no1	-10.7% (inactive)
C[C@H]1CN([C@@H](C)CO)C(=O)c2cc(NS(=O)(=O)c3ccc(F)cc3)ccc2O[C@H]1CN(C)Cc1ccc(-c2ccccc2)cc1	5.05% (inactive)
CN1C[C@@H]2[C@H](c3ccccc31)[C@@H](CO)N2Cc1ccccc1	21.2% [at 21 µM] (inactive)
C[C@@H]1CN([C@@H](C)CO)C(=O)c2cc(NC(=O)c3ccccc3)ccc2O[C@@H](C)CCCCO[C@H]1CN(C)C(=O)CCCN(C)C	4.85% (inactive)
C[C@H]1CCCCO[C@H](CN(C)C(=O)Nc2cccc3ccccc23)[C@@H](C)CN([C@@H](C)CO)C(=O)c2cc(NS(=O)(=O)c3ccc(Cl)cc3)ccc2O1	-11.2% (inactive)
C[C@@H]1CN([C@H](C)CO)C(=O)c2cc(NC(=O)Nc3ccc(F)cc3)ccc2O[C@@H](C)CCCCO[C@H]1CN(C)S(=O)(=O)c1cccs1	7.63% (inactive)
O=C(CN1CCN(c2ccccn2)CC1)NCCc1ccccc1	4.85% (inactive)
CS(=O)(=O)N(CC(=O)NCc1ccccc1)C1CCCCC1	0.866% (inactive)
CSc1cc(-c2ccc(Cl)cc2)c(C(=O)NC(C)C)s1	4.58% (inactive)
COc1ccc(NC(=O)Nc2cccc3c2O[C@@H](CN(C)Cc2ccc(Oc4ccccc4)cc2)[C@@H](C)CN([C@H](C)CO)C3=O)cc1	-21% [at 21 µM] (inactive)

Structure (SMILES)	rescue activity (ATP increase)
COc1ccc(NC(=O)Nc2cccc3c2O[C@@H](CN(C)Cc2ccc(Oc4ccccc4)cc2)[C@@H](C)CN([C@@H](C)CO)C3=O)cc1	-0.035% (inactive)
Cc1noc(C)c1NC(=O)Nc1cccc2c1O[C@@H](CN(C)Cc1ccc(-c3ccccc3)cc1)[C@H](C)CN([C@@H](C)CO)C2=O	8.68% (inactive)
Cc1noc(C)c1NC(=O)Nc1cccc2c1O[C@H](CN(C)Cc1ccc(-c3ccccc3)cc1)[C@@H](C)CN([C@@H](C)CO)C2=O	-5.23% (inactive)
C[C@@H]1CN([C@@H](C)CO)C(=O)c2cc(C#CC3CCCCC3)cnc2O[C@@H]1CN(C)C(=O)C1CCCCC1	-4.43% (inactive)
CSc1nncn1/N=C/c1ccc2c(c1)OCO2	-1.45% (inactive)
COc1cccc(-c2cnc3c(c2)C(=O)N([C@H](C)CO)C[C@H](C)[C@H](CN(C)C(=O)Nc2cccc4ccccc24)O3)c1	9.55% (inactive)
COc1cc(C(=O)Oc2cccc(C)c2)cc(OC)c1OC	-10.8% (inactive)
O=C(c1cccs1)N1CCN(C2CCN(Cc3ccccc3)CC2)CC1	-9.46% (inactive)
COc1ccc(CN2CCN(C(=O)c3cccs3)CC2)cc1Br	28.6% (inactive)
COc1cc(S(=O)(=O)N2CCN(C(=O)c3ccccc3F)CC2)c(OC)cc1NC(C)=O	0.236% (inactive)
Cc1ccc(S(=O)(=O)N2CCCSCC2)cc1	10.4% (inactive)
Cc1noc(N)c1C(=O)Nc1ccc(F)c(Cl)c1	1.69% (inactive)
Cc1nnc(Sc2nc3c(c(=O)n(C)c(=O)n3C)n2Cc2ccccc2Cl)s1	-13.5% (inactive)
O=C1CCCC2=C1C(c1cccs1)Nc1ccc3ncccc3c12 (stereo unspecified)	24.9% (inactive)
CCCSc1nnc(CN2CCOCC2)n1C	-4.41% (inactive)
CCCNC(=O)C(=O)c1cccn1-c1ccsc1C(=O)OC	-13.7% (inactive)
CCOC(=O)c1ccc(NC(=O)N2CCCCC2)cc1	-33.5% (inactive)
C[C@H](CO)N1C[C@H](C)[C@H](CN(C)C(=O)Nc2ccc3c(c2)OCO3)OCCCC[C@H](C)Oc2ccc(NS(=O)(=O)c3ccc(F)cc3)cc2C1=O	36.7% (inactive)
Cc1ccc(CN2CCC(C(=O)NCCC(C)C)CC2)o1	-12.4% (inactive)
Cc1ccc(S(=O)(=O)N(C)C[C@H]2Oc3c(NC(=O)Nc4ccccc4)cccc3C(=O)N([C@H](C)CO)C[C@@H]2C)cc1	-0.949% (inactive)
Cc1ccc(S(=O)(=O)N(C)C[C@@H]2Oc3c(NC(=O)Nc4ccccc4)cccc3C(=O)N([C@@H](C)CO)C[C@H]2C)cc1	-16% (inactive)
COc1ccc(S(=O)(=O)Nc2cccc3c2O[C@H](CN(C)C(=O)Nc2ccc(F)cc2)[C@@H](C)CN([C@H](C)CO)C3=O)cc1	28.7% (inactive)
COc1ccc(S(=O)(=O)Nc2cccc3c2O[C@@H](CN(C)C(=O)Nc2ccc(F)cc2)[C@@H](C)CN([C@@H](C)CO)C3=O)cc1	8.52% (inactive)
COc1ccc(S(=O)(=O)Nc2cccc3c2O[C@@H](CN(C)C(=O)Nc2ccc(F)cc2)[C@@H](C)CN([C@H](C)CO)C3=O)cc1	13.7% (inactive)
Cc1ccc(S(=O)(=O)N(C)C[C@H]2Oc3c(NC(=O)Nc4ccccc4)cccc3C(=O)N([C@@H](C)CO)C[C@@H]2C)cc1	14.2% (inactive)
